CYP2C19 activ – human CYP2C19 activators, primary screen, biochemical, luminescence. Cytochrome P450 2C19 (Homo sapiens), P33261. recombinant CYP2C19, luciferin-H EGE luminescence; stronger effect = higher value; 0 = fully inhibited enzyme, 1 = untreated enzyme. activation factor at 5 µM. 96,000 tested, under 10 active;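 active means activation factor of at least 2 at 5 µM in the primary screen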;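 further: 0 = wells with 2.5 mM tranylcypromine and 1 = vehicle-only wells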
CYP2C9 inhib – blockers of cytochrome P450 2C9 activity – biochemical, luminescence, ADME assay, primary screen; P11712; CYP2C9 Supersomes, luciferin-H conversion; inhibition, % at 5 µM; 20% of 96,000 active;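 active means blocking of liver enzyme CYP2C9 beyond about 50% at 5 µM, limit read from the data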
Target sequence (P11712 whole entry, looked up): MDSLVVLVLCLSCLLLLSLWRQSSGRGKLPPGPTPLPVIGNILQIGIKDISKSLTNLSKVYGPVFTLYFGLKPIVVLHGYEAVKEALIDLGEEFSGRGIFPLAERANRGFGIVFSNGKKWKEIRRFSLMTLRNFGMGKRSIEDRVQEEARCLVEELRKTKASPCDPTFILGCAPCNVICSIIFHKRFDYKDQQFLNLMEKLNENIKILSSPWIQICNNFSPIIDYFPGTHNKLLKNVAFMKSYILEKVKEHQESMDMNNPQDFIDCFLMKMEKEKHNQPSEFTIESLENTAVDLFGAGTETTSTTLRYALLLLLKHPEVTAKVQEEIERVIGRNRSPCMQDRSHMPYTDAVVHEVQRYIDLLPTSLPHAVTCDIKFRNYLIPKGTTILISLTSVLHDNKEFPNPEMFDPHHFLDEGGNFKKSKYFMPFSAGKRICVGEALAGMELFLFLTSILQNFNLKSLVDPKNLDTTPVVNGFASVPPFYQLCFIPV
CYP2C19 inh – blockers of cytochrome P450 2C19 activity – biochemical, luminescence, ADME assay, primary screen; 21% of 96,000 active; AID 778, 2007; CYP2C19 Supersomes, luciferin-H EGE luminescence, 30 min; inhibition, % at 5 µM; P33261;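 active means CYP2C19 inhibition above a set limit at 5 µM in the primary screen, cut at about 50% in these data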;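 further: plate controls were negative control wells for no effect and 2.5 mM tranylcypromine positive control for full effect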
PTK2B oligo ant – antagonists of Pyk2 self-association, primary screen, Q293 cells, FERM NanoBiT luminescence, HTS | 0.83% of 99,000 active | Protein-tyrosine kinase 2-beta (Homo sapiens), Q14289 | z-score (the deposit names both 25 µM and 10 µM) | stronger effect = lower value | AID 1347419, 2020;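 active means Z-score of -3 or lower, scaled per plate to the spread of control and sample wells; inactive means z-score above -3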;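 further: negative z-score means lost luminescence so less FERM oligomerization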
CYP2C9 act – human CYP2C9 activators, primary screen, biochemical, luminescence. AID 1024, 2008. activation factor at 5 µM. Cytochrome P450 2C9 (Homo sapiens), P11712. recombinant CYP2C9, luciferin-H conversion; stronger effect = higher value; factor 1 = untreated enzyme, 0 = blocked. 1.4% of 96,000 active;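 active means activation factor of 2 or more for CYP2C9 at a 5 µM dose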;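 further: 0 = sulfaphenazole-blocked wells and 1 = vehicle-only wells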
Cav32 inh – Cav3.2 calcium influx blockers – cell-based, Fluo-4 calcium fluorescence, FDSS, MLSMR library, primary screen | Cav3.2-expressing cells; stronger effect = lower value | B-score at 10 µM | 4% of 100,000 active | AID 449739, 2010;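 active means single-dose well whose peak fluorescence ratio is a statistical outlier from its plate by either plate-standardised score or position-corrected B-score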
Active calls of the source: *; . = not tested or not shown. This is a sample that favours compounds with a hit; in the whole collection about 27% have one here.

SMILES	CYP2C19 activ	CYP2C9 inhib	CYP2C19 inh	PTK2B oligo ant	CYP2C9 act	Cav32 inh
COc1cc(/C=C2\SC(=S)N(Nc3ncc(C(F)(F)F)cc3Cl)C2=O)ccc1O	0.5	52*	54*	-3.1*	0.5	-2.5
O=C1c2ccccc2C(=O)N1CCCCN(C(=O)c1ccco1)c1ccc(Cl)cc1	0.4	82*	57*	-0.62	0.2	-8.5*
Cc1ccc(N2C(N)=C(C#N)C(c3cccs3)C3=C2CC(C)(C)CC3=O)cc1 (stereo not drawn)	0.6	80*	42	0.19	0.2	0.85
COc1cc(-c2nnc(SCC(=O)OC3CCCCC3)o2)cc(OC)c1OC	0.8	14	18	0.99	0.9	-2.3
O=C(/C=C/c1cccnc1)c1ccc(NC(=O)c2cccc(Br)c2)cc1	0.6	70*	38	-0.61	0.3	2.1
CCOc1cc(C)c(S(=O)(=O)NC2CCCCC2)cc1C	0.3	44	72*	-1.5	0.6	.
CCOC(=O)c1sc(=NC(=O)c2ccc(S(=O)(=O)N3CC(C)OC(C)C3)cc2)n(C)c1C (stereo not drawn)	0.9	2	7	-0.52	1	0.46
CCOC(=O)N1CCN(c2c(NCCCN3CCCCCC3)c(=O)c2=O)CC1	1.1	-11	-10	.	1.1	-0.04
O=C(CSc1nc(-c2ccc(F)cc2)cs1)N1CCc2ccccc21	0.9	11	9	0.87	0.9	-0.081
CCCCNC(=O)COC(=O)c1cc(F)c(F)cc1Cl	.	.	.	0.65	.	0.39
CCN1C(=Nc2ccc(Cl)cc2)SC/C1=C\C(=O)OC	0.8	9	16	-0.64	0.9	-0.56
c1ccc(C(CN2CCOCC2)c2ccccc2)cc1	0.4	15	58*	0.7	0.8	0.74
CCCn1nnnc1SCC(=O)Nc1cccc(NC(=O)c2ccco2)c1	0.2	60*	75*	0.53	0.4	0.55
CCOc1ccc(S(=O)(=O)N2CCC(C(N)=O)CC2)c2ccccc12	1	59*	-4	-0.03	0.4	0.053
COC(=O)c1ccc(-c2ccco2)n1Cc1ccccc1Cl	0.8	63*	16	-0.13	0.4	-0.056
Cc1ccc(S(=O)(=O)Oc2ccc3c(c2)O/C(=C\c2cccnc2)C3=O)cc1	0.3	91*	72*	-3*	0.1	-1.7
CN1CCN(NC(=O)c2cc([N+](=O)[O-])cc([N+](=O)[O-])c2)CC1	1	2	-5	0.05	1	0.64
OC(CN1C2=NCCCN2c2ccccc21)c1ccc(Cl)cc1 (stereo not drawn)	1	-3	-2	.	1	-4
O=C(CCn1c(=S)[nH]c2cc3c(cc2c1=O)OCO3)N1CCc2ccccc2C1	0.1	79*	91*	.	0.2	.
CC(C)(C)C(=O)[C@H]1[C@H](c2ccccc2)[C@@]2(N=C(c3ccccc3)OC2=O)C2c3ccccc3C=NN21 (stereo partly drawn)	0.5	29	53*	0.1	0.7	-2.4
Cc1cc(NC(=O)Cn2c(=O)n(Cc3ccccc3)c(=O)c3ccccc32)no1	0.8	18	23	-0.68	0.8	.
CC(=O)Nc1ccc(OC(=O)c2cc([N+](=O)[O-])ccc2Cl)cc1	1	-58	2	-0.12	1.6	-2.5
CSc1nc(N)nc(SCC(=O)c2ccc(C)cc2)c1C#N	1	54*	-3	-2.3	0.5	-0.24
CC(C)(C)OC(=O)NCCc1nnc(SCc2ccc(Cl)cc2)o1	0.8	54*	25	0.01	0.5	-2.8
CCOCCOCN(C#N)c1nc(OC)nc(N(C)C)n1	0.4	-44	64*	0.77	1.4	0.29
O=C(NCCc1ccccc1)C(=O)NCC1(c2ccccc2)CCCC1	1	-2	-2	1.9	1	-0.046
CCOC(=O)c1c(C)[nH]sc1=S	0.9	14	8	0.29	0.9	0.56
